Assay outcomes (PubChem BioAssay)
Most compounds without a hit are left out; they make up all but 20% or so of the library.
Pf growth 96h = inhibits malaria parasite growth, 96 h; P. falciparum luciferase reporter growth, 96 h; Potency, µM (highest dose often 28.7 µM), most hits filed as inhibitors; actives 6.9% (n = 320,000)
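P. falciparum expressing integrated firefly luciferase grown in erythrocytes (2% hematocrit, 0.05% parasitemia final) with compounds for 96 hours at 37 C, 5% CO2. Growth inhibition read as loss of luminescence after adding luciferase detection reagent.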
CHX counter = counter-screen for Shiga toxin inhibitors: cycloheximide protein synthesis inhibition; AID 2314; max response, %; actives 12% (n = 300,000); cell reporter, cycloheximide protein synthesis inhibition counterscreen; in the data active = max response mostly above about 13%, no sharp cut-off; inactive = mostly below about 14%; also: read at 38.3 µM for the half of the compounds with a filed dose
Pf growth 48h = inhibits P. falciparum growth in the first generation, 48 h; P. falciparum luciferase growth in erythrocytes, 48 h; Potency, µM (series often up to 28.7 µM), most hits filed as inhibitors; actives 5.9% (n = 310,000)
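Cell-based growth assay: transgenic P. falciparum expressing firefly luciferase, cultured in red cells within RPMI 1640 containing 0.5% w/v Albumax, 24 mM bicarbonate and gentamycin. A drop in luciferase activity indicates inhibition.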
Shiga inhibitor = blocks Shiga toxin action in Vero cells. Vero cells, Shiga toxin protein synthesis inhibition reporter. inhibition, % at 38.7 µM. actives 9.2% (n = 290,000). AID 2315; in the data active = inhibition mostly above about 28%, no sharp cut-off; inactive = mostly below about 43%
HCMV inh = blocks human cytomegalovirus replication. actives 4.5% (n = 410,000). activity change, negative = inhibition, % at 57.5 µM. HFF cells, HCMV-luciferase reporter, 72 h; hits give low values. AID 1259415; in the data active = activity change below about -60%; inconclusive = no clear call, values can overlap the other calls; inactive = above about -39%
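Steps: HFFs plated, 16 h 37C; compounds added; HCMV-luciferase added to MOI 1 PFU/cell; 72 h 37C; OneGlo reagent, 5 min room temperature; luminescence read, normalized to controls.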
Hits are given with their value; - = inactive; ? = inconclusive; . = no result shown; + = active, no number; [ ] = dose if it differs, or a comment. Unless noted, calls follow the shape of the dose curve; as a rule, active = well fitted inhibition curve with a large enough effect; inconclusive = small, poorly fitted or top-dose-only effect, or another doubt; inactive = no such curve, though single readings can be large or run the other way.

SMILES	Pf growth 96h	CHX counter	Pf growth 48h	Shiga inhibitor	HCMV inh
O=C(NCc1ccccc1)c1cccc(COc2cccc(Cl)c2)c1	-	-	-	-	-
CC1=NN(c2ccc(Cl)c(C(=O)O)c2)C(=O)C1	?	-	-	-	-
CC1(C)CC(=O)c2cc(-c3nc(-c4ccc(F)cc4)cs3)c(=O)[nH]c2C1	.	.	.	.	-
Cc1cccc(N2CCN(C(=O)Cn3nc(Cc4ccncc4)c4ccccc4c3=O)CC2)c1C	.	.	.	.	-
Cc1ccc(NC(=O)c2ncn(CC(=O)N3CCN(c4ccccn4)CC3)n2)cc1C	.	.	.	.	-
CCOC(=O)C1C(C(=O)OCC)C(C)(C)C1N(C)C (stereo unspecified)	.	.	.	.	-
O=C(NCc1ccccc1)NC(=O)c1ccncc1	?	-	-	-	-
Cc1ccc(F)cc1NC(=O)CSc1n[nH]c(N)n1	.	.	.	.	-
CN1CCc2c(sc3nc(SCC(N)=O)n(-c4ccccc4)c(=O)c23)C1	.	-	?	-	-
O=c1c2ccccc2nnn1CSc1ccccc1F	-	63	-	55	-
COc1cccc(C(=O)NC(=S)Nc2ccccc2N2CCCCC2)c1	?	-	7.4µM	-	-
O=C(NC(=S)NCc1ccc(-c2nc3ccccc3s2)cc1)c1ccco1	15µM	30	-	64	-
CCOC(=O)C1CCCN(C(=O)c2cnn3c(C(F)F)cc(-c4ccc(C)cc4)nc23)C1 (stereo unspecified)	.	-	4.65µM	-	-
Cn1c(=S)n(/N=C/c2cccs2)c2ccccc21	-	25.3	-	46.1	-
CC(C)CC(=O)Nc1ccc2nc(SCC(=O)N3CCOCC3)sc2c1	.	.	.	.	-
COc1ccc(C(=O)Nc2cccc3cccnc23)cc1OC	-	-	.	-	-
CC1(C(=O)NS(=O)(=O)c2ccccc2)CCN1C(=O)Cc1ccc(Cl)cc1Cl (stereo unspecified)	.	.	.	.	-
COC(=O)c1cc(=O)nc(NN=Cc2ccccc2O)s1	.	.	.	.	-
c1ccc(-n2nnc3ccccc32)nc1	-	26	-	67	-
COc1ccc(Cc2nc(-c3cccc(C)c3)no2)cc1	15µM	52	.	112	-
C[C@@H]1CN([C@@H](C)CO)S(=O)(=O)c2ccc(Br)cc2O[C@@H]1CN(C)Cc1ccc2c(c1)OCO2	.	.	.	.	-
COc1ccc(CC(=O)NCc2ccccc2)cc1	?	-	-	-	-
CC(C)(CO)NC(=O)CCCOc1ccc(Cl)cc1Cl	-	50	-	54	-
COc1ccc(NC(=O)CN(C)C(=O)CNC(=O)c2ccc(C)s2)cc1	-	.	-	.	-
Oc1cccc2cc(Nc3ccccc3)cnc12	.	.	.	.	-101
SMILES	Pf growth 96h	CHX counter	Pf growth 48h	Shiga inhibitor	HCMV inh
COc1ccccc1N1CCN(CC(O)COc2ccc(C)cc2C(C)(C)C)CC1 (stereo unspecified)	.	-	.	-	-67
C[C@H]1C=C(C(=O)NCc2nc3ccccc3[nH]2)O[C@@H](OCCCCO)C1	.	.	.	.	-
O=C(COC(=O)Cc1n[nH]c(=O)c2ccccc12)NNC(=O)c1ccc(Cl)cc1	-	.	-	.	-
Cc1[nH]n(-c2ccccc2)c(=O)c1/C=N/NC(=O)c1ccccc1F	2.3µM	25	.	64	-94
CCCCNC(=O)CCn1nc(-c2ccc(C)cc2)c2ccccc2c1=O	-	-	-[0.00184 µM]	-	-72
CCOC(=O)c1oc2ccc(S(=O)(=O)n3nc(-c4cc(OC)c(OC)c(OC)c4)cc3N)cc2c1C	-	-	13µM	-	-
CC1Oc2ccccc2N(CC(=O)c2cccc(Cl)c2)C1=O (stereo unspecified)	.	-	-	-	-
C=CCN(C(=O)c1csnn1)C(C(=O)NC1CCCC1)c1ccccc1 (stereo unspecified)	?	-	-	-	-
CC1CCCCC12NC(=O)N(CC(=O)OCc1cccc(F)c1)C2=O (stereo unspecified)	?	.	13µM	.	-
CCCCCCCCN1C(=O)[C@H](CC(=O)NCc2ccc(OC)c(OC)c2)C[C@@]2(C(=O)OC)CC(C)(C)CC=C12	.	.	.	.	-
CC1CCc2c(sc3nnn(Cc4ccc(F)cc4)c(=O)c23)C1 (stereo unspecified)	.	.	.	.	-
Cc1ccc(C)c(Cn2c(=O)n(CCCC(=O)NCCc3ccc(Cl)cc3)c(=O)c3ccccc32)c1	.	.	.	.	-
C=C1c2cccc(O)c2C(O)=C2C(=O)[C@]3(O)C(O)=C(C(N)=O)C(=O)[C@@H](N(C)C)[C@@H]3[C@@H](O)[C@H]12	0.47µM	-	?	-	-
CC(C)c1ccc(NC(=O)[C@@H]2CCC(=O)N2C2OC(=O)c3ccccc32)cc1 (stereo partly specified)	-	28	-	-	-
CN(C)/C=N/c1ncn(-c2ncc(C(F)(F)F)cc2Cl)n1	-	-	-	50.2	-
CC1CCN(C(=O)CNC(=O)Cc2ccccc2)CC1	-	23	-	30	-
CC(=O)Nc1ccccc1NC(=O)C/C(C)=N/NC(=O)c1ccccn1	?	38	-	61	-
CCOc1ccc(CN(C)C(=O)CN2C(=O)NC3(CCCc4ccccc43)C2=O)cc1 (stereo unspecified)	1.2µM	.	?	.	-
O=C(OCC(=O)N1CCCC1)c1ccccc1O	-	54	-	103	-
O=C(C1CCC(Cn2c(=O)[nH]c3ccccc3c2=O)CC1)N1CCN(c2ccccc2)CC1 (stereo unspecified)	?	-	-	-	-
CC1CN(c2ccc(NC(=O)c3ccco3)cc2C(=O)O)CC(C)O1 (stereo unspecified)	-	-	-	-	-
O=C(c1ccc(Cl)cc1)C1CCN(Cc2ccccc2)CC1	?	-	-	.	-
Cc1cc(C)nc(N/N=C2/CCCC/C2=C\c2ccccc2)n1	?	-	?	-	-113
CN(C)c1ccc(/C=C2\CCC/C(=C\c3ccccc3)C2=O)cc1	?	-	?	-	-
COc1ccc(-n2nc(C(=O)Nc3ccc(Cl)cn3)c3c4ccccc4n(C)c3c2=O)cc1	.	.	.	.	-
SMILES	Pf growth 96h	CHX counter	Pf growth 48h	Shiga inhibitor	HCMV inh
O=C(/C=C/c1ccncc1)c1cc(Cl)ccc1O	9.3µM	-	?	-	?
Cc1ccc(NC(=O)CSc2ncn[nH]2)cc1	-	14	-	-	-
CC1CN(C(=O)c2cccc(COc3ccc(Br)cc3)c2)CC(C)O1 (stereo unspecified)	-	57.6	-	12.8	-77.7
O=C1CCC(C(=O)NCc2ccccc2)N1 (stereo unspecified)	-	-	-	-	-
CCc1cccc(C)c1Nc1c(-c2cccc(O)c2)nc2nc(C)cc(C)n12	.	.	.	.	-
CCN(CCCNC(=O)CN1N=C(c2ccccc2)CCC1=O)c1ccccc1	.	.	.	.	-
CCOc1ccc(NC(=O)C2CCN(S(=O)(=O)c3ccc4c(c3)oc(=O)n4C)CC2)cc1	.	.	.	.	-
CN(CCc1ccccn1)C(=O)CCC1CCCN(C(=O)c2ccsc2)C1 (stereo unspecified)	10.4µM	-	-	-	-
COc1ccc(C(=O)/C=C/Nc2cc(C)ccn2)cc1	-	29	-	-	-
COc1cccc(CNC(=O)c2cccc(-n3c(C)nc4cccnc43)c2)c1OC	.	.	.	.	-
